Results from PubChem BioAssay (EPA / NIEHS).
Activity calls are given as the source filed them. Rule for the calls: active = hit-call score of the fitted dose curve at least 0.9, where 1 is the maximum; inactive = score below 0.9.

Columns and labels:
Conditions in all cases: mRNA level, 48 h; actives raise or lower the signal
MYC, MYC (gene 4609) = test: LTEA_HepaRG_MYC: Life Technologies and Expression Analysis (LTEA) Assay for MYC using HepaRG (AID 2283518)
Procedure, shortened: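 Differentiated human HepaRG cells, plated 48 h then switched to serum-free induction medium, were exposed in duplicate for 48 h to 8-point half-log series up to 100 uM in 0.5% DMSO. MYC mRNA measured by qRT-PCR, normalized to ACTB/GAPDH/POLR2A.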

[1] = read-out: matrix metalloproteinase-3 (MMP3), MMP3 (gene 4314); test: LTEA_HepaRG_MMP3: Life Technologies and Expression Analysis (LTEA) Assay for matrix metalloproteinase-3 (MMP3) using HepaRG (AID 2283519)
Procedure, shortened: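 qRT-PCR read-out of MMP3 mRNA (normalised to three housekeeping genes) in HepaRG liver cells after 48 h chemical exposure; 8-point half-log series, top 100 uM, 0.5% DMSO vehicle. Bidirectional curve fitting against DMSO baseline.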

[2] = read-out: Paternally Expressed 10 (PEG10), PEG10 (gene 23089); test: LTEA_HepaRG_PEG10: Life Technologies and Expression Analysis (LTEA) Assay for Paternally Expressed 10 (PEG10) using HepaRG (AID 2283520);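 for AC50: PEG10 transcript by qRT-PCR normalised to ACTB GAPDH and POLR2A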
Procedure, shortened: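 After 48 h exposure of differentiated HepaRG cells (0.5% DMSO vehicle, eight concentrations up to 100 uM, duplicates), PEG10 mRNA was measured by TaqMan qRT-PCR. Values were normalised to endogenous control genes and analysed bidirectionally against vehicle.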

[3] = read-out: Nuclear factor NF-kappa-B p105 subunit (Homo sapiens) (UniProt P19838); test: LTEA_HepaRG_NFKB1: Life Technologies and Expression Analysis (LTEA) Assay for Nuclear Factor Kappa B Subunit 1 (NFKB1) using HepaRG (AID 2283521)
Procedure, shortened: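 HepaRG, 48 h exposure; 8-pt half-log series from 100 uM in 0.5% DMSO; duplicates. Readout: NFKB1 mRNA by qRT-PCR (Fluidigm arrays), housekeeping-normalized. Gain/loss fit vs DMSO baseline.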

[4] = read-out: Protein phosphatase 2A (PPP2R4), PTPA (gene 5524); test: LTEA_HepaRG_PPP2R4: Life Technologies and Expression Analysis (LTEA) Assay for Protein phosphatase 2A (PPP2R4) using HepaRG (AID 2283522)
Procedure, shortened: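 Using HepaRG cultures maintained in 0.5% DMSO, chemicals are tested 48 h at up to 100 uM in duplicate. Induction or suppression of PPP2R4 mRNA, measured by qRT-PCR, is fitted bidirectionally against the vehicle baseline.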

[5] = read-out: Phosphatase and tensin (PTEN), PTEN (gene 5728); test: LTEA_HepaRG_PTEN: Life Technologies and Expression Analysis (LTEA) Assay for Phosphatase and tensin (PTEN) using HepaRG (AID 2283523)
Procedure, shortened: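 HepaRG, 48 h exposure, 8-pt half-log series from 100 uM top, 0.5% DMSO vehicle, duplicates. Readout: Fluidigm qRT-PCR of PTEN transcript; housekeeping normalization (ACTB, GAPDH, POLR2A). Gain or loss fitted relative to DMSO baseline.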

[6] = read-out: solute carrier (SLC22A1), SLC22A1 (gene 6580); test: LTEA_HepaRG_SLC22A1: Life Technologies and Expression Analysis (LTEA) Assay for solute carrier (SLC22A1) using HepaRG (AID 2283524);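 for AC50: TaqMan qRT-PCR normalized to ACTB GAPDH and POLR2A housekeeping genes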
Procedure, shortened: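 qRT-PCR readout (TaqMan, Fluidigm arrays) of SLC22A1 transcript, normalized to three housekeeping genes; bidirectional curve fit relative to 0.5% DMSO vehicle. Differentiated human HepaRG cells, 48 h chemical exposure, top concentration 100 uM, half-log steps, eight points.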

[7] = read-out: Pyruvate Dehydrogenase Kinase 4 (PDK4), PDK4 (gene 5166); test: LTEA_HepaRG_PDK4: Life Technologies and Expression Analysis (LTEA) Assay for Pyruvate Dehydrogenase Kinase 4 (PDK4) using HepaRG (AID 2283525)
Procedure, shortened: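 HepaRG (human liver line), 48 h chemical exposure, 8-pt half-log CRC top 100 uM, 0.5% DMSO vehicle, duplicates. Readout: TaqMan qRT-PCR of PDK4 mRNA, housekeeping-normalized; gain/loss fit relative to DMSO baseline.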

[8] = read-out: NAD(P)H dehydrogenase [quinone] 1 (NQO1), NQO1 (gene 1728); test: LTEA_HepaRG_NQO1: Life Technologies and Expression Analysis (LTEA) Assay for NAD(P)H dehydrogenase [quinone] 1 (NQO1) using HepaRG (AID 2283526)
Procedure, shortened: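 In this assay, gene expression is read by qRT-PCR after 48 h exposure of HepaRG cells to eight concentrations (max 100 uM, half-log) in 0.5% DMSO. Each chemical runs in duplicate, and activity is scored relative to vehicle.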

[9] = read-out: Nuclear factor erythroid 2-related factor 2 (Homo sapiens) (UniProt Q16236); test: LTEA_HepaRG_NFE2L2: Life Technologies and Expression Analysis (LTEA) Assay for Nuclear factor erythroid 2-related factor 2 (NFE2L2) Transcription Factor using HepaRG (AID 2283527)
Procedure, shortened: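 HepaRG, 48 h dosing, 8-pt half-log series from 100 uM in 0.5% DMSO, duplicates. Read-out: NFE2L2 mRNA by qRT-PCR (ACTB/GAPDH/POLR2A normalization). Bidirectional curve fit vs DMSO baseline.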

Measured: AC50

Sequence of Nuclear factor NF-kappa-B p105 subunit (Homo sapiens) (P19838 whole entry, looked up): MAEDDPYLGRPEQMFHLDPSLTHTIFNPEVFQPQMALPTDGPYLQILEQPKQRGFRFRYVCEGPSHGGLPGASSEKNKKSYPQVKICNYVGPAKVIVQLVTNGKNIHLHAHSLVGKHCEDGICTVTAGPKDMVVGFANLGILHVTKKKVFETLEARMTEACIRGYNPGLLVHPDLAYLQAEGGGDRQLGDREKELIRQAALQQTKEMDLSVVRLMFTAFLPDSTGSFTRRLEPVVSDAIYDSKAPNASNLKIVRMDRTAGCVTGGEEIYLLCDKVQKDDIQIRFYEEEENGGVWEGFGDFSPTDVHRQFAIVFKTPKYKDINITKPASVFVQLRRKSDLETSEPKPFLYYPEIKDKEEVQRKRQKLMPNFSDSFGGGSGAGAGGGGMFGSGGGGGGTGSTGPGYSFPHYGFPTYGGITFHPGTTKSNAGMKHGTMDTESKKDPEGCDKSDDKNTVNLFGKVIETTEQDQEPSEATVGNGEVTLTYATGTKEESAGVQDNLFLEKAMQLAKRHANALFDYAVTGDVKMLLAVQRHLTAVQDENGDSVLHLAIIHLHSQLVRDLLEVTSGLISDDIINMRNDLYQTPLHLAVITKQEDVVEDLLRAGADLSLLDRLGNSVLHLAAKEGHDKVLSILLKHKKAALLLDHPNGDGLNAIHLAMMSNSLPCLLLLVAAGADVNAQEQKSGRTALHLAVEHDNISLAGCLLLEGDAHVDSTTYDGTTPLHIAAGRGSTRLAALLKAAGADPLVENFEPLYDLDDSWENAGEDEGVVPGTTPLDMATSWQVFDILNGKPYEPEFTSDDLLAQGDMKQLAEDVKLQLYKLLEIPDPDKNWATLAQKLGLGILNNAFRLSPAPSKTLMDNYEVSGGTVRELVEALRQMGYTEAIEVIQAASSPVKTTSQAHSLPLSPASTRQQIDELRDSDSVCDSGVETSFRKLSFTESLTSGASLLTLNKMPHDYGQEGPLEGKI
Sequence of Nuclear factor erythroid 2-related factor 2 (Homo sapiens) (Q16236 whole entry, looked up): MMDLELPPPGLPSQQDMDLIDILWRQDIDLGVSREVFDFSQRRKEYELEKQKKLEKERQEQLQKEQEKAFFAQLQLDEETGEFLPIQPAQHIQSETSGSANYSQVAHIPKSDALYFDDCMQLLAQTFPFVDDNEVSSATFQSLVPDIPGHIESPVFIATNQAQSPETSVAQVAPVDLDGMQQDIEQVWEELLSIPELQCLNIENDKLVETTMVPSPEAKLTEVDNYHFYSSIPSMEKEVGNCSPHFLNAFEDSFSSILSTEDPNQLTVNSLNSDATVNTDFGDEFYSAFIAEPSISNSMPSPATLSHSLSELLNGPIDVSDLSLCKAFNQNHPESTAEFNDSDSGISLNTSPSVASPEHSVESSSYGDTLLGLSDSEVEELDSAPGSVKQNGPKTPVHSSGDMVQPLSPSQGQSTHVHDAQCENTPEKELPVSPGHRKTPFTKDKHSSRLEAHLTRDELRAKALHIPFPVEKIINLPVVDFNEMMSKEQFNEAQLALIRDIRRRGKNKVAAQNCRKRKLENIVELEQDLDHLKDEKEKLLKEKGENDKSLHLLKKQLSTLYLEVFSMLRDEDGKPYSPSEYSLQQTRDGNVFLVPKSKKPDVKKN

CC(=O)[C@@]1(O)CC[C@H]2[C@@H]3CCC4=CC(=O)CC[C@]4(C)[C@H]3CC[C@@]21C
inactive: MYC, MYC (gene 4609) | [1] | [3] | [4] | [5] | [6] | [7] | [8] | [9]
active: [2] 7.76 µM

CC(C)c1cccc(C(C)C)c1
inactive: MYC, MYC (gene 4609) | [1] | [2] | [3] | [4] | [5] | [6] | [7] | [8]

NCCOCCOCCN
inactive: MYC, MYC (gene 4609) | [1] | [2] | [3] | [4] | [5] | [6] | [7] | [9]

CN(C)CCCN1c2ccccc2Sc2ccc(Cl)cc21
active: MYC, MYC (gene 4609) 87.5 µM | [2] 18.2 µM | [3] 78.4 µM | [5] 78 µM | [6] 79.4 µM | [8] 83.9 µM | [9] 82.4 µM
inactive: [1] | [4] | [7]

CC1(C)C(=O)NC(=O)N1CO
inactive: MYC, MYC (gene 4609) | [1] | [2] | [3] | [4] | [5] | [6] | [7]

O=C1CCCCC1
inactive: MYC, MYC (gene 4609) | [1] | [2] | [3] | [4] | [5] | [6] | [7] | [8] | [9]

CCCCCCCC(=O)OC
active: [5] 12.2 µM
inactive: MYC, MYC (gene 4609) | [1] | [2] | [3] | [4] | [6] | [7] | [8] | [9]

C=CCc1ccc(OC)c(OC)c1
active: [5] 0.0454 µM
inactive: MYC, MYC (gene 4609) | [1] | [2] | [3] | [4] | [6] | [7] | [9]

CCC(C)N(C)C(=O)c1cc2ccccc2c(-c2ccccc2Cl)n1 (stereo not given)
inactive: [1] | [3] | [4] | [5] | [8]
active: MYC, MYC (gene 4609) 31.8 µM | [2] 13.1 µM | [6] 6.3 µM | [7] 40.9 µM | [9] 16.8 µM

O=C(O)c1cccnc1
inactive: MYC, MYC (gene 4609) | [1] | [2] | [3] | [4] | [5] | [6] | [7]

CCCCOC(=O)CCCCC(=O)OCCCC
active: [6] 0.243 µM
inactive: MYC, MYC (gene 4609) | [1] | [2] | [3] | [4] | [5] | [7] | [8]

CC(=O)O[C@]1(C(C)=O)CC[C@H]2[C@@H]3C=C(Cl)C4=CC(=O)[C@@H]5C[C@@H]5[C@]4(C)[C@H]3CC[C@@]21C
inactive: [1] | [2] | [3] | [4] | [5] | [7]
active: MYC, MYC (gene 4609) 9.92 µM | [6] 50 µM | [9] 81.2 µM

Cc1ccc(C(C)(C)C)c(O)c1
inactive: MYC, MYC (gene 4609) | [1] | [2] | [3] | [4] | [5] | [6] | [7] | [8] | [9]

COC(=O)CCC(=O)OC
inactive: MYC, MYC (gene 4609) | [1] | [2] | [3] | [4] | [5] | [6] | [7] | [8] | [9]

CCCC(=O)O
inactive: MYC, MYC (gene 4609) | [1] | [2] | [3] | [4] | [5] | [6] | [7] | [8]

CCCCc1nc2cccnc2n1Cc1ccc(-c2ccccc2-c2nnn[nH]2)cc1
active: [1] 50 µM | [2] 74.6 µM | [6] 65.5 µM | [7] 28.6 µM
inactive: MYC, MYC (gene 4609) | [3] | [4] | [5] | [8]

OCC(CO)n1cnc(-c2ccc(F)cc2)c1-c1ccnc(Oc2ccccc2)n1
active: [1] 13.5 µM
inactive: MYC, MYC (gene 4609) | [2] | [3] | [4] | [5] | [6] | [7] | [8]

O=C(O)CN(CC(=O)O)CC(=O)O
inactive: MYC, MYC (gene 4609) | [1] | [2] | [3] | [4] | [5] | [6] | [7] | [8]

CS(=O)(=O)c1ccc([C@@H](C[C@H]2CCC(=O)C2)C(=O)Nc2cnccn2)cc1Cl
active: MYC, MYC (gene 4609) 1.14 µM | [1] 1.16 µM | [3] 1.38 µM | [4] 0.49 µM | [5] 10.1 µM | [6] 2.77 µM | [7] 0.913 µM
inactive: [2]

Nc1nc(Cl)nc2c1ncn2[C@H]1C[C@H](O)[C@@H](CO)O1
inactive: MYC, MYC (gene 4609) | [3]
active: [1] 3.75 µM | [2] 0.636 µM | [4] 1.92 µM | [5] 3.12 µM | [6] 0.811 µM | [7] 0.452 µM

CC(=O)OC1CC(C)OC(C)O1 (stereo not given)
inactive: MYC, MYC (gene 4609) | [1] | [2] | [3] | [4] | [5] | [6] | [7] | [8]

CCCCC(CC)CO (stereo not given)
inactive: MYC, MYC (gene 4609) | [1] | [2] | [3] | [4] | [5] | [6] | [7]

CC1=C(C)S(=O)(=O)CCS1(=O)=O
active: MYC, MYC (gene 4609) 72.6 µM | [4] 74.4 µM | [6] 82.1 µM | [7] 62 µM
inactive: [1] | [2] | [3] | [5] | [8]

O=C(O)CC(O)(CC(=O)O)C(=O)O
inactive: MYC, MYC (gene 4609) | [1] | [2] | [3] | [4] | [5] | [6] | [7] | [8]

CC(C)OC(=O)C(C)(C)Oc1ccc(C(=O)c2ccc(Cl)cc2)cc1
active: [1] 0.0439 µM | [7] 16.7 µM
inactive: MYC, MYC (gene 4609) | [2] | [3] | [4] | [5] | [6]

Cn1cnc2c1c(=O)[nH]c(=O)n2C
inactive: MYC, MYC (gene 4609) | [1] | [2] | [3] | [4] | [5] | [6] | [7]

C#CC(O)C(CC)CCCC (stereo not given)
inactive: MYC, MYC (gene 4609) | [1] | [2] | [3] | [4] | [5] | [6] | [7]

O=NO
inactive: MYC, MYC (gene 4609) | [1] | [2] | [3] | [4] | [5] | [6] | [7]
